Results on seven compounds are retold here after PubChem BioAssay (Tox21).

Results filed as inconclusive are left out. Activity calls are given as the source filed them. Unless noted, calls follow the shape of the dose curve; as a rule, active = well fitted curve in the direction sought with a large enough effect in the repeat runs; inconclusive = weak or mixed curves; inactive = no such curve, though single readings can be large; an effect the other way counts as inactive or inconclusive.

A short description of experiment [1]: qHTS assay to identify aromatase inhibitors - cell viability counter screen (AID 743084).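 Also: cells stimulated with testosterone during compound exposure; nearly all actives have a fitted effect of over 55% in size.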 Also: potency is read from the fitted curve at half-maximal effect. A general note: qHTS replaces the single test concentration by a dilution series.
For experiment [2], the target named is Peroxisome proliferator-activated receptor gamma (Homo sapiens) (UniProt P37231). Put plainly: qHTS assay to identify small molecule agonists of the peroxisome proliferator-activated receptor gamma (PPARg) signaling pathway (AID 743094; active = well fitted activation curve with a large enough effect in the signal ratio in the repeat runs, not every such curve was filed as active; the % refers to the signal ratio). The procedure, abridged:
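GeneBLAzer PPARg UAS-bla HEK293H cells were plated, rested 5 h, then exposed to compounds for 17 h at 37C. Beta-lactamase activity was read by LiveBLAzer B/G FRET substrate fluorescence after 1 h at room temperature.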

Experiment [3] in a line: qHTS assay to identify small molecule antagonists of the peroxisome proliferator-activated receptor gamma (PPARg) signaling pathway - cell viability counter screen (AID 743194). Also: nearly all actives have a fitted effect of over 55% in size. Also: potency is read from the fitted curve at half-maximal effect. The method, boiled down: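 PPARg-UAS-bla HEK293H cells were plated, rested 5 h at 37 C, then treated with compounds plus rosiglitazone (50 nM final) for 17 h at 37 C; viability was then read by CellTiter-Glo luminescence after 30 min at room temperature.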

A short description of experiment [4]: qHTS assay for small molecule activators of the heat shock response signaling pathway - cell viability counter screen (AID 743209). Also: nearly all actives have a fitted effect of over 50% in size. Also: potency is read from the fitted curve at half-maximal effect. The method, boiled down:
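HSE-bla HeLa cells plated overnight, then exposed to Tox21 compounds (23 nL in DMSO) for 5 h at 37 C. After the bla reporter read, CellTiter-Glo was added in the same wells and luminescence read after 30 min at room temperature.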

The nature of experiment [5]: qHTS assay to identify small molecule agonists of the peroxisome proliferator-activated receptor delta (PPARd) signaling pathway - cell viability counter screen (AID 743211). Also: nearly all actives have a fitted effect of over 55% in size. Also: potency is read from the fitted curve at half-maximal effect. The procedure, abridged: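 Read-out: CellTiter-Glo luminescence, 30 min RT, measured in the same wells as the beta-lactamase reporter. Cells: GeneBLAzer PPAR delta UAS-bla HEK293H, 3000 cells/well, compound exposure 17 h at 37C.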

For experiment [6], the target named is Peroxisome proliferator-activated receptor delta (Homo sapiens) (UniProt Q03181). Put plainly: qHTS assay to identify small molecule agonists of the peroxisome proliferator-activated receptor delta (PPARd) signaling pathway (AID 743212; calls by dose curve). The procedure, abridged: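 A PPARd-bla HEK293H line with beta-lactamase under an Upstream Activator Sequence is treated with compounds at 37 C. Substrate loading for 2 h at room temperature precedes the fluorescence measurement.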
Chain of Peroxisome proliferator-activated receptor delta (Homo sapiens) (Q03181 whole entry, looked up): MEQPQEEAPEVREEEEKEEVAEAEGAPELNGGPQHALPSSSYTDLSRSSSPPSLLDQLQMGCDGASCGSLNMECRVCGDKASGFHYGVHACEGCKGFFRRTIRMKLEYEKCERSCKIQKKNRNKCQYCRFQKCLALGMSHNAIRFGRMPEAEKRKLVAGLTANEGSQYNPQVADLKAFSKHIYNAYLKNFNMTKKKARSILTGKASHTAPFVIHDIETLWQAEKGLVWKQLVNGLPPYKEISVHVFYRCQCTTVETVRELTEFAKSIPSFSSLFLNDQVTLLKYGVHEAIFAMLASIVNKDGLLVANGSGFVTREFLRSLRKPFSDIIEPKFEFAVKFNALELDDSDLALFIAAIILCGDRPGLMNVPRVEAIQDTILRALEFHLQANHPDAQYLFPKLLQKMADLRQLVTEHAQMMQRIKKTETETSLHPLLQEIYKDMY

Experiment [7] can be described thus: qHTS assay to identify small molecule antagonists of the peroxisome proliferator-activated receptor delta (PPARd) signaling pathway - cell viability counter screen (AID 743213). Also: nearly all actives have a fitted effect of over 50% in size. Also: potency is read from the fitted curve at half-maximal effect. The method, boiled down: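 HEK293H cells with the PPARd UAS-bla reporter, co-treated 17 h at 37 C with compounds and L165041 (300 nM final), were lysed with CellTiter-Glo. Luminescence indicated viable cell content.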

Experiment [8] addresses Peroxisome proliferator-activated receptor delta (Homo sapiens) (UniProt Q03181). Put plainly: qHTS assay to identify small molecule antagonists of the peroxisome proliferator-activated receptor delta (PPARd) signaling pathway (AID 743215; active = well fitted inhibition curve with a large enough effect in the signal ratio in the repeat runs, not every such curve was filed as active; the % refers to the signal ratio;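 also: cells stimulated with agonist L165041 at 300 nM final during compound exposure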; also: potency is read from the fitted curve at half-maximal effect). The procedure, abridged:
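PPARd-bla HEK293H cells (UAS-bla reporter) preincubated 5 h, then given compound plus 300 nM final L165041 agonist for 17 h at 37 C. Beta-lactamase activity read by LiveBLAzer B/G FRET substrate fluorescence after 2 h at room temperature.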

In experiment [9] the target is Bile acid receptor (Homo sapiens) (UniProt Q96RI1). The experiment can be described thus: qHTS assay to identify small molecule agonists of the farnesoid-X-receptor (FXR) signaling pathway (AID 743220; active = well fitted activation curve with a large enough effect in the signal ratio in the repeat runs, not every such curve was filed as active; the % refers to the signal ratio). The method, boiled down:
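Beta-lactamase reporter under UAS control in GeneBLAzer FXR HEK 293T cells (5000/well) measured with LiveBLAzer FRET substrate after 2 h at room temperature. Compound exposure lasted 16 h at 37C.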

Experiment [10] is described as follows: qHTS assay to identify small molecule antagonists of the farnesoid-X-receptor (FXR) signaling pathway - cell viability counter screen (AID 743221; active = well fitted cell-killing curve with a large enough effect in the repeat runs, not every such curve was filed as active; also: nearly all actives have a fitted effect of over 50% in size; also: potency is read from the fitted curve at half-maximal effect). The procedure, abridged: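 HEK 293T FXR-bla cells, 5 h pre-incubation; compound + CDCA 50 uM final, 16 h, 37 C; beta-lactamase FRET read first, then CellTiter-Glo luminescence, 30 min RT.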
Experiment [11] addresses Vitamin D3 receptor (Homo sapiens) (UniProt P11473). The experiment can be described thus: qHTS assay to identify small molecule antagonists of the vitamin D receptor (VDR) signaling pathway (AID 743223; active = well fitted inhibition curve with a large enough effect in the signal ratio in the repeat runs, not every such curve was filed as active; the % refers to the signal ratio). The procedure, abridged: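 Beta-lactamase reporter read-out: FRET substrate fluorescence after 2 h at room temperature, following 16 h exposure of VDR-bla cells to test compound plus 3 nM (final) 1alpha,25-dihydroxyvitamin D3 agonist at 37C.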

Experiment [12] in a line: qHTS assay for small molecule agonists of the antioxidant response element (ARE) signaling pathway - cell viability counter screen (AID 743203; calls by dose curve; also: nearly all actives have a fitted effect of over 55% in size; also: potency is read from the fitted curve at half-maximal effect). The procedure, abridged: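 ARE-bla HepG2 cells were plated, rested 5 h at 37C/5% CO2, then exposed to compounds in DMSO for 16 h. Viability was read as CellTiter-Glo luminescence after 30 min at room temperature, in the same wells as the ARE screen.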

Experiment [13] is described as follows: qHTS assay for small molecule activators of the heat shock response signaling pathway (AID 743210; active = well fitted activation curve with a large enough effect in the signal ratio in the repeat runs, with a control signal flat, not every such curve was filed as active; the % refers to the signal ratio;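 also: HeLa cells with beta-lactamase reporter driven by heat shock elements; series mostly up to about 63 µM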). The method, boiled down:
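Reporter gene assay: HeLa cells stably bearing an HSE-bla construct, compound treatment 5 h at 37 C, LiveBLAzer substrate 2.5 h at RT, fluorescence intensity.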

Experiment [14] concerns the target Bile acid receptor (Homo sapiens) (UniProt Q96RI1). Put plainly: qHTS assay to identify small molecule antagonists of the farnesoid-X-receptor (FXR) signaling pathway (AID 743217; active = well fitted inhibition curve with a large enough effect in the signal ratio in the repeat runs, not every such curve was filed as active; the % refers to the signal ratio). The method, boiled down: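 FXR-UAS-bla HEK 293T cells (beta-lactamase reporter) given compound plus chenodeoxycholic acid (50 uM final), 16 h at 37C. LiveBLAzer B/G FRET substrate added for 2 h at room temperature; fluorescence read.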

A short description of experiment [15]: qHTS assay to identify small molecule agonists of the farnesoid-X-receptor (FXR) signaling pathway - cell viability counter screen (AID 743218). Also: nearly all actives have a fitted effect of over 45% in size. Also: potency is read from the fitted curve at half-maximal effect. The procedure, abridged: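 FXR-UAS-bla HEK 293T cells exposed to compounds for 16 h at 37C. Cytotoxicity read in the same wells by CellTiter-Glo luminescence after 30 min at room temperature, following the beta-lactamase FRET read.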

Experiment [16] concerns the target Vitamin D3 receptor (Homo sapiens) (UniProt P11473). The experiment can be described thus: qHTS assay to identify small molecule agonists of the vitamin D receptor (VDR) signaling pathway (AID 743222; calls by dose curve). The method, boiled down: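 VDR-bla cells plated 4 h at 37 C, then exposed to compounds for 16 h at 37 C. Beta-lactamase reporter activity measured by fluorescence after 2 h room-temperature loading with LiveBLAzer B/G FRET substrate.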

Experiment [17] is described as follows: qHTS assay to identify small molecule that activate the aryl hydrocarbon receptor (AhR) signaling pathway - cell viability counter screen (AID 743086).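 Also: HepG2 liver cells carrying the AhR DRE luciferase reporter; series mostly up to about 70 µM; nearly all actives have a fitted effect of over 45% in size.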 The procedure, abridged:
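HepG2-AhR-luc (HG2L7.5c1) cells, 4000/well, were preincubated 5 h at 37C, exposed to compound in qHTS format for 24 hr at 37C, then given CellTiter-Fluor for 30 min; viability was read as fluorescence in the reporter wells.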

Experiment [18] deals with Peroxisome proliferator-activated receptor gamma (Homo sapiens) (UniProt P37231). The experiment can be described thus: qHTS assay to identify small molecule antagonists of the peroxisome proliferator-activated receptor gamma (PPARg) signaling pathway (AID 743191; calls by dose curve; also: series mostly up to about 63 µM; nearly all actives have a fitted effect of over 30% in size). The procedure, abridged:
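GeneBLAzer PPARg UAS-bla HEK293H cells carrying a UAS-driven beta-lactamase reporter were plated at 3000 cells/well, preincubated 5 h at 37C, then given compound for 17 h at 37C; LiveBLAzer B/G FRET substrate was read after 1 h at room temperature.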

The target in experiment [19] is Aryl hydrocarbon receptor (Homo sapiens) (UniProt P35869). The experiment can be described thus: qHTS assay to identify small molecule that activate the aryl hydrocarbon receptor (AhR) signaling pathway (AID 743085). Also: nearly all actives have a fitted effect of over 15% in size. Also: potency is read from the fitted curve at half-maximal effect.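 As to activation: HG2L7.5c1 human HepG2 liver cells with stably integrated DRE-driven firefly reporter; series mostly up to about 70 µM.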 The method, boiled down: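 Luminescence read-out: ONE-Glo reagent, 30 min at room temperature, in HG2L7.5c1 HepG2 reporter cells treated 24 h at 37C. Viability was measured beforehand by CellTiter-Fluor fluorescence after 30 min at 37C.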
Chain of Aryl hydrocarbon receptor (Homo sapiens) (P35869 whole entry, looked up): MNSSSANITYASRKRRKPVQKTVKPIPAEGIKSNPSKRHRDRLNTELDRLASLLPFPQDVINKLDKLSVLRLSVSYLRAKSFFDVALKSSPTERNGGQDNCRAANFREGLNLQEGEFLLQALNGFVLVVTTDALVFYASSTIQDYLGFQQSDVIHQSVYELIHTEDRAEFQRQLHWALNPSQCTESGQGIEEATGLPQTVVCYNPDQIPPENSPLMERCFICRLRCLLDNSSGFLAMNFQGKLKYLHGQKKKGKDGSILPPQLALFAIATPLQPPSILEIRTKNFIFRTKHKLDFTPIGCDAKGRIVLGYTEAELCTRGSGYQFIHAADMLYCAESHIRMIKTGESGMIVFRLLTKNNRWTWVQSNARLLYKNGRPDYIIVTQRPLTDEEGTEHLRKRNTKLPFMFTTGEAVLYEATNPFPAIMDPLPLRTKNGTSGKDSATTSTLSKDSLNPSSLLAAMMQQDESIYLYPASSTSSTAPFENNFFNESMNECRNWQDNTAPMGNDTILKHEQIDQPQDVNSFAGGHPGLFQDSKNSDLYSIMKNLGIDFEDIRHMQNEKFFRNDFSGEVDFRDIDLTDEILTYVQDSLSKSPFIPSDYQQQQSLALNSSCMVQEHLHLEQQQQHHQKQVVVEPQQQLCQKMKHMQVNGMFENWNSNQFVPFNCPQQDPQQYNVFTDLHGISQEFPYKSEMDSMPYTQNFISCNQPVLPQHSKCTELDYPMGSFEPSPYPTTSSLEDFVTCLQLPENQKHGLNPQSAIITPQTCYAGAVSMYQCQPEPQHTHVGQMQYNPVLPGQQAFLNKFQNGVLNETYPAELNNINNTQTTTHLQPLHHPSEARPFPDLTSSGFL

Chain of Bile acid receptor (Homo sapiens) (Q96RI1 whole entry, looked up): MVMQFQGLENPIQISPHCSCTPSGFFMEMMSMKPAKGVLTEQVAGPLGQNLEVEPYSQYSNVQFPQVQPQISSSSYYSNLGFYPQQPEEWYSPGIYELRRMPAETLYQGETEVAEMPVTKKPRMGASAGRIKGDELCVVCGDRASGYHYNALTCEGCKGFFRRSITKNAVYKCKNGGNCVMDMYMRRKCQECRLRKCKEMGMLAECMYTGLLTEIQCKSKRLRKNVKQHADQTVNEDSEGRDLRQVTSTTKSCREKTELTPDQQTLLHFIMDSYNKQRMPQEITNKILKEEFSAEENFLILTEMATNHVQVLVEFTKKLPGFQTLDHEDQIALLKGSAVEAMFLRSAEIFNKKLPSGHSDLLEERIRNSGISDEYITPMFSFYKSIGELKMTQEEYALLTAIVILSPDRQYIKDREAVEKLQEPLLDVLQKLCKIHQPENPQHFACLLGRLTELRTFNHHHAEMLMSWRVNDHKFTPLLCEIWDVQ
Chain of Peroxisome proliferator-activated receptor gamma (Homo sapiens) (P37231 whole entry, looked up): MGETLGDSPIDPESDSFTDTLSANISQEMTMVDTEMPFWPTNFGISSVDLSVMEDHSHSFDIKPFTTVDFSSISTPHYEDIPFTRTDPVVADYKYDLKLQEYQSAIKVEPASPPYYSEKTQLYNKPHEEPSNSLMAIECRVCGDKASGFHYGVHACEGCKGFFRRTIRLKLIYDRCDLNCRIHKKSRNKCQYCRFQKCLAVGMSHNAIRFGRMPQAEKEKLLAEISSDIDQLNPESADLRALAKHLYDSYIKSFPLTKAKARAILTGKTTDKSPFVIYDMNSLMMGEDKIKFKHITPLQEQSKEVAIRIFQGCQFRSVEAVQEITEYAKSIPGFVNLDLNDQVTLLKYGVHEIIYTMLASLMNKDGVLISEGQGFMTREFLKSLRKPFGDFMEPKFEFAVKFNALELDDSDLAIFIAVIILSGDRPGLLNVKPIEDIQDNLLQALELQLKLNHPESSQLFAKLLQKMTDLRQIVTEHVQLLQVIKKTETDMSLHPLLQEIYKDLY
Chain of Vitamin D3 receptor (Homo sapiens) (P11473 whole entry, looked up): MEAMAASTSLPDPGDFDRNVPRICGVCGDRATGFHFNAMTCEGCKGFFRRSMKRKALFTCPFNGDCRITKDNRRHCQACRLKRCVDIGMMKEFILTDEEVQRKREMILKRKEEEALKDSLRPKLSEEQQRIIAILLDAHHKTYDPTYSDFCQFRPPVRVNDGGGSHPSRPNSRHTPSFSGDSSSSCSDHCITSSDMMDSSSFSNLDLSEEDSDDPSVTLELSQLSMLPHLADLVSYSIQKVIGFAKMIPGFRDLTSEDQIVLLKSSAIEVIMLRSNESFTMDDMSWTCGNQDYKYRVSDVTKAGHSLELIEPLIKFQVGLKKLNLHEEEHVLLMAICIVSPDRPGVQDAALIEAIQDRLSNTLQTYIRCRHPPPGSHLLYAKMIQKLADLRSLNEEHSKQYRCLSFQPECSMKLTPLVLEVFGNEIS

Take `Cc1cc(Nc2ccc(O)cc2)ccc1N`: the Potency in experiment [1] is 24.2 µM (active); in [3] it was 12.2 µM (active). Further, the Potency result in [2], in experiment [4], in experiment [5], in experiment [7], in experiment [8] and in [9] was “inactive” throughout. Moreover, the Potency result in experiment [10] and in experiment [11] was “inactive” in each case. In addition, the compound was classed as inactive in [6].
With `COc1cccc(CCc2ccccc2OCC(CN(C)C)OC(=O)CCC(=O)O)c1` (stereo not given), the Potency result in experiment [1], in [12], in experiment [4], in experiment [13], in [8] and in experiment [14] was “inactive” in each case. For the same compound, the Potency entry in [15], in [9], in [16] and in [11] was “inactive” in each case. In experiment [6], the compound was called inactive.
As to `CCCCCCOc1cc(C)c(O)c(C)c1C`, the Potency in experiment [1] was 49.2 µM (active). The Potency entry in [2], in [3], in experiment [5], in [7], in [8] and in experiment [15] was “inactive” in each case. Further, the Potency entry in experiment [16] and in experiment [11] was “inactive” each time. Besides, the compound was called inactive in [6].
For `CCCCOc1ccc(C(=O)CCN2CCCCC2)cc1`, the Potency result in [1], in experiment [17], in [2], in experiment [18], in experiment [3] and in [4] was “inactive” throughout. Moreover, the Potency entry in experiment [7], in experiment [8], in [14] and in experiment [9] was “inactive” each time. For the same compound, the Potency in experiment [12] is 26.6 µM (active); in [5], 11.9 µM (active). Also, in [6], the compound was called inactive.
In the case of `CCCCCCC(C)Nc1ccc(Nc2ccccc2)cc1` (stereo not given), the Potency result in [1], in [17], in [2] and in experiment [12] was “inactive” each time. Also, the Potency in experiment [4] was 49 µM (active); in [5], 43.6 µM (active); in [8] it was 49 µM (active); in [10], 49 µM (active). The result in [6] was inactive.
Take `O=C(Nc1ccc(Cl)c(Cl)c1)c1cc(Cl)cc(Cl)c1O`: the Potency in [19] is 0.109 µM (active); in experiment [3], 0.49 µM (active); in experiment [12], 24.3 µM (active); in experiment [5], 5.49 µM (active); in experiment [7], 11 µM (active); in experiment [15], 3.89 µM (active). Further, the Potency in experiment [10] is 13.8 µM (active). In addition, the Potency result in [17] was “inactive”.
Turning to `CCc1ccc(O)c(C(C)(C)C)c1`, the Potency entry in experiment [19], in experiment [17], in experiment [2], in experiment [4], in experiment [15] and in experiment [10] was “inactive” in each case. Moreover, in [16], the Potency result is “inactive”. For the same compound, the outcome in experiment [6] was inactive.
